In PubChem BioAssay AID449762 (Southern Research Specialized Biocontainment Screening …, 2010) one finds inhibition data, which are given here for 92 molecules.

Among all 330,000 compounds or so, about 1,900 (0.58%) were called active. Not shown: some 4% with an inconclusive outcome. A selection follows. Measured potencies and affinities stand elsewhere. Unmarked numbers belong to inactive results. Rule as the data show it: inconclusive = inhibition above about 70% without an active follow-up result; inactive = below that.

The nature of this assay: M. tuberculosis growth inhibition, HTS (AID 449762).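 Also: bacterial growth assessed after seven days of incubation.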 Particulars: M. tuberculosis H37Rv growth inhibition, 7H9 media; at 25 µM; stronger effect = higher value.
On to `Cc1ccccc1OCCCCCn1ccnc1`, for which the inhibition was -16.2%. The same measure for `Clc1ccccc1OCCCCn1ccnc1`: -6.48%; for `COc1ccccc1NC(=O)C(C)OC(=O)/C(=C/c1ccccc1)NC(C)=O` (configuration not stated): 5.35%.

Regarding `O=C(Nc1ccc2c(c1)OCO2)c1ccc(Br)s1`, the inhibition is 65%. The same measure for `O=C(Nc1ccc2c(c1)OCO2)c1cccs1`: -1.92%; for `O=c1[nH]nc(-c2ccc(F)cc2)cc1Cc1ccccn1`: 1.36%; for `CCC(C)(C)NC(=O)C(c1ccc(OC)cc1)N(C(=O)CCC(=O)Nc1cc(C)on1)c1ccccc1OC` (configuration not stated): -10.6%. For `O=[N+]([O-])c1ccccc1/C=C/CN1CCCCC1` the value was -9.58%; for `O=C(Nc1ccn(Cc2c(F)c(F)cc(F)c2F)n1)c1ccc(COc2ccccc2Cl)cc1`, 0.39%. Regarding `O=C(Nc1ccn(Cc2c(F)c(F)c(F)c(F)c2F)n1)c1ccc(COc2ccccc2Cl)cc1`, the inhibition was -14%. Turning to `CCCOC(=O)C1NC(=O)N2C(C(=O)OCCC)C(C)(C)S[C@H]12` (some centres not stated), the inhibition was -1.23%. The same measure for `c1ccc(-c2ccc(SCc3cccnc3)nn2)nc1`: -8.38%; for `c1ccc(CSc2ccc(-c3ccccn3)nn2)nc1`: 7.58%; for `CC(=O)c1ccc(NC(=O)C(C)Sc2nnc3ccccn23)cc1` (configuration not stated): -6.02%. As for `C=CCn1c(O)c(N=Nc2ccccc2)c2ccccc21`, the inhibition is 19.4%. `C=CCn1c(O)c(N=Nc2ccccc2C)c2ccccc21`: the inhibition is 53.8%. For `O=C(Nc1ccc(C(=O)N2CCCC2)cc1)Nc1ccc(Cl)cc1Cl` the value was -2.35%; for `CC(C)c1nc(NCCO)c2nnn(Cc3ccccc3)c2n1`, -8.58%; for `COc1ccc(-n2nc(C(=O)NCC(=O)Nc3cc(C)ccc3OC)c3ccccc3c2=O)c(OC)c1`, 12.5%. For `c1ccc(Cn2c[n+](Cc3ccccc3)c3ccccc32)cc1` the value was 2.04%. Regarding `Cc1ccc(OCC(O)CN2CCN(c3ccc(C)cc3)CC2)cc1` (configuration not stated), the inhibition was 10.5%. The same measure for `CO/N=C/CC(=O)Nc1ccc(F)cc1F`: -4.1%; for `O=C(CCNC(=O)c1ccc([N+](=O)[O-])cc1)Nc1ccc(F)cc1F`: 17.9%; for `O=C(COC(=O)c1ccc(F)cc1F)NCc1ccc2c(c1)OCO2`: 2.2%. The same measure for `O=C(Nc1ccc2c(c1)OCCO2)C1CC(c2ccc(F)cc2)=NO1` (configuration not stated): -3.61%; for `C=CCOc1ccc(C2=NOC(C(=O)Nc3ccc4c(c3)OCCO4)C2)cc1OC` (configuration not stated): 4.17%. On to `COc1cccc(-c2nnc3sc(C4CCCCC4)nn23)c1`, for which the inhibition was 66.4%. For `COc1ccccc1-c1nnc2sc(C3CCCCC3)nn12` the value was -3.09%; for `CC(CN1CCCC1)OC(=O)c1ccc(Cl)cc1Cl` (configuration not stated), 4.38%; for `CC(=O)c1ccc(N2CCN(C(=S)NCCCN(C)C)CC2)cc1`, 3.66%. The same measure for `CCCCNC(=S)N1CCN(c2ccc(C(C)=O)cc2)CC1`: 7.05%; for `COc1ccc(-c2sc(Nc3ccccc3)n[n+]2-c2ccc(F)cc2)c(C)c1C`: 1.59%; for `CC(C)c1ccccc1NC(=O)CC1(CC(=O)O)CCCC1`: -1.9%.

`Cc1ccc(N2C(=O)[C@@H]3Cc4ccccc4CN3C2=O)cc1`: the inhibition is 1.44%. In the case of `O=[N+]([O-])c1c(C(Cl)Cl)nn(-c2ccccc2)c1N1CCOCC1`, the inhibition was 5.81%.

For `O=[N+]([O-])c1c(C(Cl)Cl)nn(-c2ccccc2)c1N1CCCC1`, the inhibition was -9.83%. The same measure for `Cc1cc(C)n(-c2ccc(C(=O)NCc3cccs3)cc2)n1`: -8.74%. The same measure for `COc1ccc(-c2cc(N)n(S(=O)(=O)c3ccc(C)cc3)n2)c(OC)c1`: -6.16%; for `Cc1ccc(-n2c(C)cc(/C=C3\SC(=O)NC3=O)c2C)cc1`: 7.2%. The same measure for `Cc1cc(/C=C2\SC(=O)N(C)C2=O)c(C)n1-c1ccc(S(N)(=O)=O)cc1`: -2.91%.

Regarding `Nc1ccc(-c2cc(-c3ccc(N)cc3)nc(-c3ccccc3)n2)cc1`, the inhibition is -2.43%. The same measure for `COc1ccccc1N1CCN(C(c2cccs2)C(C)NC(=O)C(=O)N2CCCCC2)CC1` (configuration not stated): 3.15%; for `Cc1cc(C(=O)Nc2c(C)nn(Cc3ccccc3Cl)c2C)no1`: -4.86%. For `Cc1ccc(S(=O)(=O)Oc2cccc(/C=N/Nc3ccc(C(=O)O)cc3)c2)cc1` the value was 20.9%. The same measure for `O=C(Cc1cccs1)N1CCCC(c2nc3c(nnn3Cc3ccc(F)cc3)c(=O)[nH]2)C1` (configuration not stated): -5.77%; for `CC(C)(C)c1ccc(Cn2nnc3c(=O)[nH]c(C4CCCN(C(=O)c5cccs5)C4)nc32)cc1` (configuration not stated): 11.9%. Consider `COc1c(/C=N/NC(N)=S)c(C)nn1-c1ccccc1`, for which the inhibition is 65.5%. For the molecule `CCC1CN(C(=O)N2CCC(C(=O)NCCc3ccccc3OC)CC2)c2ccccc2O1` (configuration not stated), the inhibition was 2.39%. In the case of `CCCc1cc2c(cc1NC(=O)c1ccccc1F)OCO2`, the inhibition is 42%. In the case of `CCCc1cc2c(cc1NC(=O)c1ccco1)OCO2`, the inhibition is 0.1%. The same measure for `CCCCNC(=S)N(C)/N=C/c1ccc(OCC(=O)Nc2ccc(OC)cc2)c(OC)c1`: 5.57%. The same measure for `O=C(NNC(=O)c1cccc(-n2cnnn2)c1)c1ccccc1`: 4.62%; for `COc1ccc(CCN2CCCC(CN(C)Cc3cc(OC)c(OC)c(OC)c3)C2)cc1` (configuration not stated): 2.86%; for `CCCCCCCCNC(=O)/C(C#N)=C/c1ccccc1[N+](=O)[O-]`: 9.84%. Turning to `C(=Nc1ccc(Nc2ccccc2)cc1)c1ccc2ccccc2c1`, the inhibition was 1.29%. For `O=[N+]([O-])c1ccc(N=Cc2ccc(Br)c([N+](=O)[O-])c2)cc1` the value was -2.74%; for `Cc1ccc(NC(=O)CCSc2ccccn2)cc1`, -4.42%; for `Cc1cccc(N2CCN(C(=O)C3CCN(S(=O)(=O)c4cccc5cccnc45)CC3)CC2C)c1` (configuration not stated), -1.75%.

As to `Cc1cc(C)c(NC(=O)COC(=O)Cn2nc(-c3ccccc3)oc2=O)c(C)c1`, the inhibition is 3.1%.

Regarding `C[C@@H]1C[C@H]2OC(=O)C3(CO3)[C@H]2[C@H](O)[C@]2(C)C(=O)C3OC3[C@@H]12` (some centres not stated), the inhibition was -4.69%. For `C=C1C(=O)O[C@@H]2C[C@@H](C)[C@H]3C=CC(=O)[C@]3(O)C[C@@H]12` the value was 7.75%. The same measure for `Cc1cccc(NC(=O)NNC(=O)COc2ccc3ccccc3c2)c1`: -0.35%. Consider `COc1ccc(OC)c(C(c2nnnn2C2CCCC2)N2CCN(c3ccc(F)cc3)CC2)c1` (configuration not stated), for which the inhibition is 4.35%. Take `O=C1C(=O)N(c2ccccn2)C(c2ccc(F)cc2)/C1=C(/O)c1ccc(Br)cc1` (configuration not stated): the inhibition is -4.6%. As for `CC1CCCC(NC(=O)NC(=O)COC(=O)c2ccc(O)cc2O)C1C` (configuration not stated), the inhibition is 0.995%. For `CC1CCCC(NC(=O)CSC2CCCCC2)C1C` (configuration not stated) the value was 3.14%; for `Cc1cccc(OCC(=O)NNC(=O)Cn2c(=O)cnc3ccccc32)c1`, -8.21%.

As to `O=C(CSc1nc(=O)n2ccccc2n1)Nc1cccc2ccccc12`, the inhibition is 5.25%. In the case of `N#Cc1ccccc1OCC(=O)N1N=C(c2cccs2)CC1c1ccco1` (configuration not stated), the inhibition was 1.37%.

`c1ccc(-c2cc3ncccc3cn2)cc1`: the inhibition was -4.81%.

Consider `c1ccc(-c2cn3c(n2)CCC3)cc1`, for which the inhibition was -1.06%. The same measure for `O=C(Nc1cccc2c1CCCC2)c1ccccc1F`: 10.2%; for `CC(=O)c1ccc(-n2c(CCC(=O)O)ccc2-c2cccs2)cc1`: -2.12%. Turning to `NC(=O)c1ccc(-n2c(CCC(=O)O)ccc2-c2cccs2)cc1`, the inhibition is -1.94%. For `CCc1ccc(NC(=O)CC2C(=O)N(c3ccc(OC)cc3)C(=O)N2CCOC)cc1` (configuration not stated) the value was -1.31%. For `CC(C)CNC(=O)c1c(N)n(/N=C/c2ccccn2)c2nc3ccccc3nc12` the value was 4.33%; for `CCC(C)NC(=O)c1c(N)n(/N=C/c2cccnc2)c2nc3ccccc3nc12` (configuration not stated), 27.8%. For `COc1ccc(/C=C/C(=O)Nc2ccccc2Cl)cc1S(=O)(=O)N1CCOCC1` the value was -10.4%. In the case of `COc1ccc(Cn2nnnc2CN2CCc3ccccc32)cc1`, the inhibition was 1.54%. For `O=C(COC(=O)c1nsc(Cl)c1Cl)NC1CCCCC1` the value was 0.77%. `CC(OC(=O)c1snc(C(=O)NC2CCCCC2)c1N)C(=O)NC1CCCCC1` (configuration not stated): the inhibition is -2.81%. As to `c1ccc(-c2nc3cccnc3nc2-c2ccccc2)cc1`, the inhibition was -12.8%. The same measure for `Nc1c(-c2ccccc2)nc(Cl)nc1-c1ccccc1`: 15.6%. The same measure for `COc1ccc(S(=O)(=O)NCC(=O)N(CC(=O)NCC2CCCO2)Cc2ccccc2)cc1` (configuration not stated): -4.12%. The same measure for `COc1ccc(CCNC(=O)C(=O)NCc2ccc(C(C)C)cc2)cc1OC`: -15.8%. For `COc1ccc(C2(c3ccc(OC)cc3)NC(=O)N(CC(=O)Nc3ccc(C(N)=O)cc3)C2=O)cc1`, the inhibition was -7.66%.

In the case of `COc1ccc(NC(=O)CN2C(=O)NC(c3ccccc3)(c3ccccc3)C2=O)cc1`, the inhibition is -1.71%.

`CC(C)CCc1noc(CN(CC2CCC2)CC2CCCO2)n1` (configuration not stated): the inhibition was -1.94%.

For the molecule `O=C(COC(=O)Cc1ccc(S(=O)(=O)N2CCOCC2)s1)Nc1ccc([N+](=O)[O-])cc1`, the inhibition is -2.45%.

For `Cc1ccc(CNC(=O)c2ccc(N3CCC4(CC3)CC(c3ccccc3)=NO4)c(NC(=O)c3ccc(Cl)c([N+](=O)[O-])c3)c2)cc1`, the inhibition was -10.7%.

For the molecule `Cc1ccc(NC(=O)CCN2C(=O)c3cccc([N+](=O)[O-])c3C2=O)c(Br)c1`, the inhibition was 7.28%. The same measure for `Cc1cccc(NC(=O)CCN2C(=O)c3cccc([N+](=O)[O-])c3C2=O)c1`: -5.47%.
